# Reference: the supplement of paper PMC9694430
# Legend:
# Test in all cases: thermal shift delta Tm vs DMSO control; higher = stronger stabilization (binding)
# Details in all cases: 12.5 µM; protein concentration 2 µM
# LOC_OS02G45750-cb003 = system: LOC_OS02G45750-cb003
# Summary of the method: (§1)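 Heating from 25°C to 95°C at 0.05°C/s, fluorescence was recorded for 19.5 μl wells of 2 μM E. coli-expressed, purified rice kinase domain in 100 mM potassium phosphate pH 7.5, 150 mM NaCl, 10% glycerol and 5 × SYPRO Orange with compound in DMSO. Boltzmann fits gave melting temperatures for this differential scanning fluorimetry assay. The shift reported is the mean of three replicates against the DMSO-only protein.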
# LOC_OS02G54510-cb004 = system: LOC_OS02G54510-cb004
# Summary of the method: as §1
# LOC_OS03G04050-cb001 = system: LOC_OS03G04050-cb001
# Summary of the method: as §1
# LOC_OS03G12390-cb001 = system: LOC_OS03G12390-cb001
# Summary of the method: as §1
# LOC_OS03G27990-cb004 = system: LOC_OS03G27990-cb004
# Summary of the method: as §1
# LOC_OS03G50450-cb001 = system: LOC_OS03G50450-cb001
# Summary of the method: as §1
# LOC_OS03G50810-cb003 = system: LOC_OS03G50810-cb003
# Summary of the method: as §1
# LOC_OS04G35114-cb001 = system: LOC_OS04G35114-cb001
# Summary of the method: as §1
# LOC_OS04G38480-cb003 = system: T1, LOC_OS04G38480-cb003
# T1 sequence (whole entry): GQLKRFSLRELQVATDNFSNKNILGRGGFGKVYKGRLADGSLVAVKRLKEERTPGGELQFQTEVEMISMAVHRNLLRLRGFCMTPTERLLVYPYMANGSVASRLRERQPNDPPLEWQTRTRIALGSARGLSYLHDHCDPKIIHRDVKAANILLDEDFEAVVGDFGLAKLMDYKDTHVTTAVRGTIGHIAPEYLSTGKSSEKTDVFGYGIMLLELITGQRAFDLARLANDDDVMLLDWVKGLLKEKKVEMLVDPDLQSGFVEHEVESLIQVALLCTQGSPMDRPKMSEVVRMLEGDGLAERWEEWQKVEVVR
# Summary of the method: as §1
# LOC_OS04G41100-cb001 = system: T2, LOC_OS04G41100-cb001
# T2 sequence (whole entry): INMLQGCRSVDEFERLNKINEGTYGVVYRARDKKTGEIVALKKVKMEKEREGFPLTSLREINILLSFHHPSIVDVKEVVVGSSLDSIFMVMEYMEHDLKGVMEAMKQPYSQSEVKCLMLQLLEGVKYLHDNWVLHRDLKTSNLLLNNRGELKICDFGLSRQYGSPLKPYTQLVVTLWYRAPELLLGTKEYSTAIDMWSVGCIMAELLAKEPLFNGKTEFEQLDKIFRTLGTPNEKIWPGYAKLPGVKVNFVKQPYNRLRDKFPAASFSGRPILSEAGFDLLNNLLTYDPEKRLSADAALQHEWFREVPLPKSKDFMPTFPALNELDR
# Summary of the method: as §1
# 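Also: purified Escherichia coli-expressed rice kinase domain construct.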
Structure (SMILES),thermal shift delta Tm (LOC_OS02G45750-cb003) [°C],thermal shift delta Tm (LOC_OS02G54510-cb004) [°C],thermal shift delta Tm (LOC_OS03G04050-cb001) [°C],thermal shift delta Tm (LOC_OS03G12390-cb001) [°C],thermal shift delta Tm (LOC_OS03G27990-cb004) [°C],thermal shift delta Tm (LOC_OS03G50450-cb001) [°C],thermal shift delta Tm (LOC_OS03G50810-cb003) [°C],thermal shift delta Tm (LOC_OS04G35114-cb001) [°C],thermal shift delta Tm (LOC_OS04G38480-cb003) [°C],thermal shift delta Tm (LOC_OS04G41100-cb001) [°C]
"O=C(c1ccc(F)c(F)c1Nc1ccc(I)cc1F)N1CC(O)([C@@H]2CCCCN2)C1 [Cobimetinib (GDC-0973, RG7420)]",1.13,0.05,0.77,-0.17,0.68,0.95,0.43,0.76,0.54,0.19
CCS(=O)(=O)N1CC(CC#N)(n2cc(-c3ncnc4[nH]ccc34)cn2)C1,2.13,1.15,0.77,1.62,0.66,1.09,0.62,1.29,0.44,0.43
CC1(COc2ccc3c(c2)ncn3-c2ccc3cccc(N4CCC(N)CC4)c3n2)COC1,16.4,0.52,0.13,1.74,7.81,0.06,8.62,9.74,3.29,0.23
Cc1cc(CN2CCN(c3c(Br)cnc4nc(-c5ccc(N6CCN(C)CC6)cc5)[nH]c34)CC2)no1,11.1,0.56,0.42,2.08,1.47,4.97,4,3.09,2.28,0.48
CC(C)(C)Cn1c(N)nc2ccc(-c3[nH]c(C(C)(C)C)nc3-c3ccc(F)cc3)nc21,0.45,0.25,0.52,-0.25,0.28,0.23,0.13,0.02,0.12,0.22
